Screening data (PubChem)
The sample as a whole holds a higher share of hits than the screen did.
CHX counter – affects cycloheximide protein synthesis inhibition readout, counter-screen; AID 2314; max response, %; 12% of 300,000 active; cell reporter, cycloheximide protein synthesis inhibition counterscreen; in the data active = max response mostly above about 13%, no sharp cut-off; inactive = mostly below about 14%; also: read at 38.3 µM for the half of the compounds with a filed dose; 0% is about no effect
Tb PYK inh – T. brucei pyruvate kinase inhibition | TbPYK enzyme, Kinase-Glo Plus ATP luminescence, 45 min | Q57TT1 | Potency, µM (titrated, usually from 76.8 µM), inactives show at the top dose activity, negative = inhibition, hits mostly inhibitors | 0.12% of 410,000 active | AID 624173; also: potency is read from the fitted curve at half-maximal effect; % is scaled to controls: 0 for no effect and ±100 for the full control effect; nearly all actives have a fitted effect of over 50% in size
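Assay buffer: 50 mM TEA pH 7.2, 100 mM KCl, 10 mM MgCl2, 0.05% BSA, 0.01% Tween-20. Pyruvate kinase from T. brucei plus substrate met compound, then ADP (130 uM final). Luminescence was read post 45 min RT.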
Shiga inhibitor – inhibitors of Shiga toxin in Vero cells | AID 2315 | Vero cells, Shiga toxin protein synthesis inhibition reporter | 9.2% of 290,000 active | inhibition, % at 38.7 µM; in the data active = inhibition mostly above about 28%, no sharp cut-off; inactive = mostly below about 43%; also: 0% is about no effect
LmPK inh – inhibitors of Leishmania mexicana pyruvate kinase. Q27686. purified LmPK, Kinase-Glo ATP luminescence, 1 h. Potency, µM (top dose mostly 57.5 µM), without a hit: at the top dose activity change, negative = inhibition, usual class: inhibitors. 0.37% of 290,000 active. AID 1721; also: potency is read from the fitted curve at half-maximal effect; % is scaled to controls: 0 for no effect and ±100 for the full control effect
Target sequence (Q27686 whole entry, looked up): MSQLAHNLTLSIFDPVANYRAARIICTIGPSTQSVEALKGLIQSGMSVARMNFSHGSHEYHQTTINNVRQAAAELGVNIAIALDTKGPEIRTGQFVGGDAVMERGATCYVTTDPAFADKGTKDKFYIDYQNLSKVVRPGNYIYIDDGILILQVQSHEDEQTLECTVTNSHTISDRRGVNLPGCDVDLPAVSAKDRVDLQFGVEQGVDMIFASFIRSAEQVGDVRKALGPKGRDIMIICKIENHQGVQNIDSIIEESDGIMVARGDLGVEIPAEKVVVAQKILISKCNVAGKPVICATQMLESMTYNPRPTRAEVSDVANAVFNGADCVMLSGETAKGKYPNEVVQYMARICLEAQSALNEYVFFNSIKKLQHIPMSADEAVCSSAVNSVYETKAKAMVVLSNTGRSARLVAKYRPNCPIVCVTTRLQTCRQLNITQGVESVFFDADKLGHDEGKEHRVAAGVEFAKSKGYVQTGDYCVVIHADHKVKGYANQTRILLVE
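Purified LmPK (0.1 nM) with 0.5 mM PEP and 0.1 mM ADP in imidazole buffer pH 7.2 with MgCl2/KCl, 1 h at room temperature. ATP formed was read by luciferase luminescence and normalized to no-enzyme and uninhibited controls.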
Sm TGR inh – S. mansoni TGR enzyme inhibition; purified TGR, DTNB reduction, TNB absorbance 405 nm; Potency, µM (doses to about 114 µM), for inactives: at the highest dose activity change, negative = inhibition, most hits filed as inhibitors; 3% of 360,000 active; AID 485364; also: potency is read from the fitted curve at half-maximal effect; % is scaled to controls: 0 for no effect and ±100 for the full control effect; nearly all actives have a fitted effect of over 60% in size
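Kinetic colorimetric format: TGR-catalysed, NADPH-driven DTNB reduction monitored via TNB absorbance. Enzyme dispensed at 20 nM; compound exposure 15 min at room temperature before reaction start.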
Giardia FBPA inh – inhibitors of Giardia lamblia fructose-1,6-bisphosphate aldolase; A8B2U2; purified Giardia FBPA; Potency, µM (series often up to 59.6 µM), for inactives: top-dose activity, negative = inhibition, usual class: inhibitors; 0.71% of 290,000 active; AID 2451; also: potency is read from the fitted curve at half-maximal effect; % is scaled to controls: 0 for no effect and ±100 for the full control effect; nearly all actives have a fitted effect of over 55% in size
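Giardia FBPA (40 nM reagent) was preincubated 10 min at RT with compound (up to 57.5 uM final), then substrate plus GAPDH/TPI/NAD/arsenate coupling system with diaphorase/resazurin was added; resorufin fluorescence (525/598 nm) was read after 20 min.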
An asterisk follows results filed as active; ? = inconclusive; · = not tested or not shown; + = active, no number; [ ] = dose if it differs, or a comment. Unless noted, calls follow the shape of the dose curve; as a rule, active = well fitted curve in the direction sought with a large enough effect; inconclusive = small, poorly fitted or top-dose-only effect, or another doubt; inactive = no such curve, though single readings can be large; an effect the other way counts as inactive or inconclusive.

SMILES | CHX counter | Tb PYK inh | Shiga inhibitor | LmPK inh | Sm TGR inh | Giardia FBPA inh
CCCOc1ccc(-c2nc3ccccc3c(=O)o2)cc1 | · | -2% | · | · | 0% | ·
CCCNC(=O)c1ccc(-c2nc3ccccc3s2)s1 | 48* | 0% | 28 | ? | 0% | 1%
O=C(CSc1nc2cc([N+](=O)[O-])ccc2n1-c1ccccc1)NCc1ccc2c(c1)OCO2 | -1 | 4% | 18 | 7% | -20% | 7.9µM*
CC(C)(C)N=C1C([N+](=O)[O-])=CC=C2C1=NC1(CCCCC1)N2O | 1 | -10% | -14 | -25% | ? | ?
O=C(c1cccc(F)c1)N1CCC2(CCCN(c3cccc(-c4ccccc4)c3)C2)CC1 | · | -7% | · | · | · | -2%
COc1ccc(-c2n[nH]c(=S)n2-c2ccc(Br)cc2)cc1OC | 1 | 4µM* | -9 | 18µM* | -19% | 21%
COc1cc(SC)ccc1C(=O)Nc1ccc2c(c1)CCC2 | 31* | -13% | 96* | 0% | 13% | -2%
C=CCOn1c(=O)c(-c2cc3ccccc3o2)[n+]([O-])c2ccccc21 | 38* | -17% | 120* | 0% | 2% | -4%
Cc1ccsc1/C=N/NC(=O)Cc1cccn1C | 21* | -21% | 50 | 2% | ? | 2%
CN(N=Cc1ccccc1)C(=S)Nc1ccccc1 | · | -8% | · | · | · | ·
C=CCC1(c2ccccc2)Oc2ccccc2-c2nc3cc(Cl)c(Cl)cc3nc21 (configuration not stated) | · | · | · | · | · | 2%[12.9 µM]
CC(C)(C)OC(=O)N1CCN(C(=O)c2nc[nH]c2C(=O)N2CCN(C(=O)OC(C)(C)C)CC2)CC1 | · | 0% | · | · | 0% | ·
COc1ccc2c(c1)C(=O)/C(=C/C=C/c1ccccc1)CC2 | 21* | 2% | + | -8% | 45µM* | ?
Brc1ccc(-c2csc(/N=C/N3CCCC3)n2)cc1 | 68* | -3% | 67* | -3% | 7% | -1%
C/C(=N\NC(=O)c1ccncc1)c1ccc(N2CCOCC2)cc1 | · | 1% | · | · | -3% | ·
O=C(Nc1ccccc1)Nc1cccc(NC(=O)Nc2ccccc2)c1F | 18* | 4% | 47 | 1% | 0% | 0%
O=C(NCc1ccco1)C(c1cccs1)N(C(=O)C1COc2ccccc2O1)c1cccc(O)c1 (configuration not stated) | 12 | 2% | 16 | -3% | 35µM* | -6%
O=C(c1ccc(Cl)cc1)c1coc2ccc(O)cc12 | 43* | 1% | 73* | -1% | 2% | 0%
O=C(O)c1cccc(N/N=C/c2ccc(-c3ccccc3)cc2)c1 | 67* | -3% | 191* | -4%[11.5 µM] | 0% | 3%
COc1cc(NC(=O)C2=C(N3CCOCC3)/C(=C/c3ccc(Cl)cc3)CC2)cc(OC)c1OC | 0 | 1% | -4 | -3% | -4% | -3%
CCSc1nn2c(=O)c3ccccc3nc2s1 | 48* | -12% | 85* | ? | 9% | 0%
COCC#Cc1ccc2c(c1)O[C@@H](CN(C)C(=O)Nc1ccc(OC)cc1)[C@H](C)CN([C@H](C)CO)S2(=O)=O | · | 5% | · | · | · | ·
O=C1NN(c2ccccc2)C(=O)/C1=C\c1cccc(OC(=O)c2cccs2)c1 | -2 | ? | -31 | -6% | 35µM* | -15%
Cc1c(-c2nc(-c3ccc(C(F)(F)F)cc3)no2)n(C)oc1=O | 70* | 0% | 129* | -4% | 13% | 3%
CN(C(=O)c1cccc(NC(=O)Cc2ccc(NC(=O)C3CCN(C(=O)CCc4ccccc4)CC3)cc2)c1)C1CCCCC1 | · | 1% | · | · | · | ·
SMILES | CHX counter | Tb PYK inh | Shiga inhibitor | LmPK inh | Sm TGR inh | Giardia FBPA inh
Cc1ccc2c(CN3CCN(c4ccccc4F)CC3)cc(=O)oc2c1 | · | -4% | · | · | · | ·
O=C(NNc1ccc([N+](=O)[O-])cc1)c1ccccc1F | 25* | -7% | 21 | -3% | · | -4%
Cc1cc(C)c2c(CC(=O)N3CCN(c4cccc(Cl)c4)CC3)coc2c1 | · | 2% | · | · | 25% | ·
COc1ccc(OCC(=O)Nc2ccc3oc(-c4ccncc4)nc3c2)cc1 | 1 | 0% | -12 | 11% | -1% | -1%
CC(=O)N1CCc2cc(CNS(=O)(=O)c3cccs3)ccc21 | · | 3% | · | · | 1% | ·
COc1cc(O)cc2occ(-c3ccc(O)cc3)c(=O)c12 | 13* | -10% | 12 | -10% | -27% | 2%
COc1ccc(-c2cc(C(=O)NCC(c3ccco3)N(C)C)c3ccccc3n2)cc1OC (configuration not stated) | · | -12% | · | · | -14% | ·
Nc1c(N(CCO)C(=O)/C=C/c2ccco2)c(=O)[nH]c(=O)n1Cc1ccccc1 | -3 | -5% | -3 | 0% | 50µM* | 0%
COC(=O)c1sc(NC(=O)c2cc(-c3ccccc3)nc3ccccc23)c(C#N)c1C | -1 | ? | -12 | 2% | -10% | 1.4µM*
O=C(C1CCCN(S(=O)(=O)c2ccc(F)cc2)C1)N1CCCCC1 (configuration not stated) | 4 | -4% | 22 | 9% | -5% | ·
O=C(Nc1nnc(S(=O)(=O)N2CCOCC2)s1)c1ccc(Cl)cc1 | -2 | 4% | 29 | -6% | -1% | ?
CNc1oc(-c2ccccc2)nc1C#N | 20* | -10% | 38* | -13% | -3% | 4%
O=c1n(Cc2ccccc2)c(O)c2n1Cc1ccccc1N=C2c1ccc(C(F)(F)F)cc1 | · | -5% | · | · | · | ·
CC(C)NC(=O)C1(C)CCN1C/C=C/c1ccccc1 (configuration not stated) | · | -2% | · | · | · | ·
CC(=O)N1CCC[C@@]2(CCN(Cc3nccs3)C2)C1 | · | -3% | · | · | · | -2%
COc1ccc(S(=O)(=O)N2CCN(CC(=O)c3ccc(O)c(O)c3)CC2)cc1 | -1 | ? | -8 | -5% | 20µM* | ·
Fc1ccc(C2CC(c3cccs3)=NN2c2ccccc2)cc1 (configuration not stated) | 5 | -3% | 19 | 2% | -27% | 0%
COc1ccc(C(c2c(C)n(C)n(-c3ccccc3)c2=O)c2c(C)n(C)n(-c3ccccc3)c2=O)c(OC)c1OC | -3 | -15% | -5 | -1% | -19% | ?
O=[N+]([O-])c1cc(S(=O)(=O)NCCCN2CCOCC2)ccc1Cl | 1 | -3% | -7 | -7% | 45µM* | -12%
ClC[C@H]1CO1 (tested in a mixture with another compound) | · | -9% | · | · | · | ·
COc1ccc(NC(=O)CSc2nccn2Cc2ccccc2)cc1 | 53* | 1% | 164* | -7% | 12% | ·
Cc1c(C(=O)NC2CCCCC2)sc2nc3ccc(N)cc3n12 | · | · | · | · | · | -27%
C/C(=N/NC(=O)c1ccc(C)s1)c1ccncc1 | 30* | -11% | 60* | 3% | -4% | -10%
Cc1ccc(NC(=O)CCNC(=O)c2ccco2)cc1F | 13* | -2% | 26 | 3% | -9% | 0%
O=C(C[N+]12CC[N+](CC(=O)c3ccc(F)cc3)(CC1)CC2)c1ccc(F)cc1 | 1 | -10% | -10 | 0% | -21% | 6%
Cc1ccc(OCCNS(=O)(=O)c2cccs2)cc1 | 44* | 1% | 56 | 5% | -3% | 0%
COc1ccc(C(=O)NCCNc2nc3ccc(C)cc3cc2C#N)cc1 | 23* | 4% | 34* | -20% | 2% | 6%
